The nature of assay [1]: A549 cell viability effects, profiling panel, calcein-AM fluorescence, 48 h, basal (AID 1162). The note with it: higher = more signal.
A short description of assay [2]: adipocyte viability effects, profiling panel, cell-based, 3T3-L1 adipocytes, calcein-AM fluorescence, 48 h, basal (AID 1163). To be noted: 3T3-L1 adipocytes viability, higher = more signal.
The nature of assay [3]: HepG2 cell viability effects, profiling panel, calcein-AM fluorescence, 48 h, basal (AID 1164). The note with it: higher = more signal.
Assay [4] can be described thus: MM1S cell viability effects, profiling panel, calcein-AM fluorescence, 48 h, basal (AID 1165).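 Also: viability of MM1S multiple myeloma cells under basal unstimulated conditions.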 To be noted: higher = more signal.
The nature of assay [5]: basal RPMI8226 viability, no added stimulus, profiling panel, cell-based, calcein-AM fluorescence, 48 h, PK04 Diversity Set (AID 1166).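 Also: cells grown under basal conditions without added stimulus.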 The note with it: RPMI8226 myeloma viability, higher = more signal.
Assay [6] in a line: basal HepG2 mitochondrial membrane potential changes, profiling panel, cell-based, JC-1 fluorescence, 24 h, 100 nL compound (AID 1167). To be noted: higher = more signal.
A short description of assay [7]: basal 3T3-L1 adipocyte mitochondrial potential changes, profiling panel, cell-based, JC-1 fluorescence, 3T3-L1 adipocytes, 24 h, 100 nL compound (AID 1168). The note with it: JC-1 mitochondrial fluorescence, higher = more signal, called active from +8 up or from −8 down.
Assay [8] can be described thus: basal RPMI8226 mitochondrial membrane potential changes, profiling panel, cell-based, JC-1 fluorescence, 24 h, 100 nL compound (AID 1169). To be noted: RPMI8226 myeloma, JC-1 mitochondrial potential fluorescence, higher = more signal.
Assay [9] can be described thus: basal MM1S mitochondrial membrane potential changes, profiling panel, cell-based, JC-1 fluorescence, 24 h, 100 nL compound (AID 1170). To be noted: higher = more signal.
Assay [10] is described as follows: A549 lung cancer cell viability effects, profiling panel, resazurin fluorescence, 24 h, PK04 Diversity Set (AID 1171). To be noted: higher = more signal, called active from +8 up or from −8 down. Background: Alamar Blue is a resazurin reagent that responds to reducing activity.

Active and inactive are the calls of the source.
Also: test concentration not given here.

On to `COCCOC(=O)N1C(=O)[C@@]2(c3cc(C#CC4(O)CCCCCC4)ccc31)[C@H](C(=O)Nc1nc3ccccc3s1)[C@H]1C(=O)O[C@H](c3ccccc3)[C@H](c3ccccc3)N1[C@@H]2c1ccc(OCCO)cc1`, for which the z-score is -0.593 in [1]; 1.47 in assay [2]; -0.15 in assay [3]; -1.83 in assay [4]; -2.56 in assay [5]; -3.3 in assay [6]. The z-score was -0.438 (inactive) in assay [7], -0.635 in assay [8], -1.18 in assay [9] and 0.566 (inactive) in assay [10].

As to `CCOC(=O)C1=C[C@@H](C(C)C)N(S(=O)(=O)c2ccc(C)cc2)[C@H]1c1ccccc1F`, the z-score in [1] is -1.2; in [2] it was 0.0139; in assay [3], -0.972; in assay [4], -0.463; in assay [5], -1.08; in assay [6], 0.175. Also, the z-score in [7] was 0.227 (inactive); in [8], -0.128; in assay [9] it was -0.581; in [10] it was 1.76 (inactive).

With `[N-]=[N+]=Nc1ccccc1[C@H]1OC(c2ccc(OCCCO)cc2)=N[C@@]1(CCS(=O)(=O)c1ccccc1)C(=O)NCc1ccccc1`, the z-score in assay [1] was -0.0804; in assay [2] it was -0.337; in assay [3], -0.777; in [4], -0.99; in assay [5] it was -0.816; in assay [6], -0.337. In addition, the z-score in assay [7] was -0.327 (inactive); in assay [8] it was -0.929; in [9] it was -0.673; in assay [10], 1.09 (inactive).

With `COCCOC(=O)N1C(=O)[C@@]2(c3cc(C#CCCO)ccc31)[C@H](c1ccc(O)cc1)N1[C@H](c3ccccc3)[C@H](c3ccccc3)OC(=O)[C@H]1[C@@H]2C(=O)N1CCN(c2ncccn2)CC1`, the z-score in assay [1] is -0.858; in [2], -0.721; in assay [3], -0.753; in [4], -0.0852; in assay [5], 0.248; in assay [6] it was 0.0243. For the same compound, the z-score in assay [7] is -1.45 (inactive); in assay [8], -0.139; in [9], -0.611; in assay [10], 0.838 (inactive).

As for `COc1ccc(NC(=O)O[C@H]2[C@H](OC(=O)c3cc4ccccc4[nH]3)[C@@H](OC(=O)c3cc4ccccc4[nH]3)[C@@H](OC)O[C@@H]2CO)cc1`, the z-score is 0.349 in assay [1]; 0.203 in assay [2]; 0.825 in assay [3]; -0.699 in assay [4]; 0.422 in assay [5]; 0.923 in assay [6]. In addition, the z-score in assay [7] is 1.93 (inactive); in assay [8] it was 0.168; in assay [9], -0.117; in assay [10], -1.92 (inactive).

`O=C1O[C@H](c2ccccc2)[C@H](c2ccccc2)N2[C@H]1[C@@H](C(=O)NC[C@H](O)c1ccccc1)[C@]1(C(=O)Nc3ccccc31)[C@H]2c1ccc(O)cc1`: the z-score in [1] is -0.184; in [2], 0.279; in assay [3] it was -0.454; in [4] it was -2.03; in assay [5], -3.84; in assay [6], -3.2. Moreover, the z-score in assay [7] is -0.104 (inactive); in assay [8], -0.933; in assay [9] it was -1.03; in [10], -0.377 (inactive).

For the compound `CC(C)CCC[C@@H](C)[C@H]1CC[C@@]2(C)C3=C(CC[C@]12C)[C@@]1(C)CC[C@H](OC(=O)c2ccc(C(F)(F)F)nc2)C(C)(C)C1CC3` (stereo not given in full), the z-score in [1] is 0.351; in [2] it was 0.806; in [3] it was 0.717; in [4] it was 0.18; in assay [5], 0.79; in assay [6], 0.726. For the same compound, the z-score was -0.215 (inactive) in assay [7], 0.483 in assay [8], -0.263 in assay [9] and -0.0879 (inactive) in assay [10].

With `COCCOC(=O)N1C(=O)[C@@]2(c3ccccc31)[C@H](C(=O)N1CCc3cc(OC)c(OC)cc3C1)[C@H]1C(=O)O[C@H](c3ccccc3)[C@H](c3ccccc3)N1[C@@H]2c1ccc(O)cc1`, the z-score in assay [1] was 2.4; in assay [2] it was 1.1; in [3], 1.76; in [4], 0.275; in assay [5] it was 0.0454; in assay [6], 0.218. In addition, the z-score was 0.743 (inactive) in assay [7], -0.69 in assay [8], 0.0766 in assay [9] and -0.223 (inactive) in assay [10].

In the case of `COc1ccc(C(=O)Nc2ccc(CN3C(=O)[C@]4(O[C@H](CC(=O)N5CCC[C@H]5CO)[C@@H]([Si](C)(C)c5ccc(OC)cc5)[C@@H]4C)c4ccccc43)cc2)cc1`, the z-score in assay [1] was -1.14; in assay [2], 0.362; in assay [3] it was -4.53; in assay [4] it was -2.83; in assay [5], -4.35; in assay [6], -2.48. Besides, the z-score in assay [7] is -0.0307 (inactive); in assay [8], -1.09; in assay [9], -2.1; in assay [10], -1.98 (inactive).

Take `C#CCN(C/C=C/c1ccccc1)[C@H](CO)c1ccccc1`: the z-score in [1] was -1.94; in assay [2], -0.27; in assay [3] it was -1.76; in assay [4] it was -2.02; in assay [5], -1.96; in [6], -2.74. In addition, the z-score was -0.471 (inactive) in assay [7], -0.746 in [8], 0.0614 in [9] and -0.96 (inactive) in [10].

With `COC(=O)[C@@]1(CCC(=O)OC(C)(C)C)N=C(c2ccc(OCCCO)cc2)O[C@H]1c1ccccc1`, the z-score was -1.68 in assay [1]; 0.673 in assay [2]; -0.968 in [3]; -2.83 in [4]; -2.83 in assay [5]; -2.01 in assay [6]. Further, the z-score in assay [7] was -0.306 (inactive); in [8] it was -1.1; in assay [9], 0.558; in assay [10] it was -1.8 (inactive).

Take `C=CC[C@]1(C(=O)N2CCOCC2)N=C(c2ccc(OCCCO)cc2)O[C@H]1c1ccccc1N=[N+]=[N-]`: the z-score in assay [1] is 0.0797; in assay [2], 0.816; in assay [3], -0.0586; in [4] it was -0.094; in assay [5], -1.8; in assay [6], 1.23. For the same compound, the z-score in [7] is 1.17 (inactive); in assay [8] it was -0.733; in assay [9], -1.44; in [10] it was -0.441 (inactive).

With `Cc1ccc(S(=O)(=O)N2C[C@@H](C(=O)O)[C@H](Sc3ccccc3)C[C@H]2c2ccccc2)cc1`, the z-score in [1] is -1.21; in assay [2], -0.27; in assay [3] it was -0.721; in assay [4], -0.279; in assay [5], -0.45; in assay [6], -0.654. Also, the z-score is -0.883 (inactive) in assay [7], 0.588 in [8], 0.319 in assay [9] and 0.111 (inactive) in assay [10].

For the compound `C=CCNC(=O)[C@H]1[C@@H]2C(=O)O[C@@H](c3ccccc3)[C@@H](c3ccccc3)N2[C@@H](c2ccc(OCCO)cc2)[C@]12C(=O)Nc1ccc(C#CCC(C(=O)OC)C(=O)OC)cc12`, the z-score in assay [1] was -0.505; in assay [2], 0.208; in assay [3] it was 0.349; in [4] it was -1.46; in assay [5], -3.36; in assay [6] it was -0.232. Moreover, the z-score in assay [7] was 0.97 (inactive); in [8] it was -0.817; in assay [9], -1.12; in assay [10], 0.149 (inactive).

`C=CCN1C(=O)[C@]2(Cc3ccccc3)N=C(c3ccc(OCCCO)cc3)O[C@@H]2c2ccccc21`: the z-score in [1] was 0.0386; in [2], 0.146; in assay [3] it was -1.62; in assay [4], -3.02; in [5], -3.91; in [6], 0.822. The z-score in [7] is 2.21 (inactive); in assay [8] it was -1.21; in assay [9], -2.81; in assay [10], -2.28 (inactive).

Consider `O=C1O[C@@H](c2ccccc2)[C@@H](c2ccccc2)N2[C@@H](c3ccc(OCCO)cc3)[C@]3(C(=O)Nc4ccc(C#CCCO)cc43)[C@@H](C(=O)NC[C@H](O)c3ccccc3)[C@H]12`, for which the z-score was 0.225 in assay [1]; -0.0616 in [2]; 0.808 in assay [3]; -0.301 in assay [4]; 0.407 in [5]; -0.821 in assay [6]. Further, the z-score in assay [7] was -1.33 (inactive); in [8] it was -0.479; in assay [9], -0.468; in [10], -0.293 (inactive).

The values above are taken from PubChem BioAssay.
